According to PubChem BioAssay:
Active and inactive are the calls of the source.

Legend:
[1] = compound effects on differentiated 3T3-L1 adipocyte viability – cell-based, 3T3-L1 adipocytes, calcein-AM fluorescence, 48 h, basal, profiling panel (AID 1163); details: 3T3-L1 adipocytes viability, higher = more signal
[2] = compound effects on hepatocellular carcinoma cell viability – HepG2, calcein-AM fluorescence, 48 h, basal, profiling panel (AID 1164); details: higher = more signal
[3] = compound effects on multiple myeloma cell viability – MM1S, calcein-AM fluorescence, 48 h, basal, profiling panel (AID 1165); details: higher = more signal;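 further: viability of MM1S multiple myeloma cells under basal unstimulated conditions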
[4] = calcein-AM signal in unstimulated myeloma cells – cell-based, calcein-AM fluorescence, 48 h, PK04 Diversity Set, profiling panel (AID 1166); details: RPMI8226 myeloma viability, higher = more signal;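 further: cells grown under basal conditions without added stimulus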
[5] = JC-1 mitochondrial signal, unstimulated HepG2 cells – cell-based, JC-1 fluorescence, 24 h, 100 nL compound, profiling panel (AID 1167); details: HepG2 mitochondrial potential, higher = more signal
[6] = JC-1 mitochondrial signal, unstimulated adipocytes – cell-based, JC-1 fluorescence, 3T3-L1 adipocytes, 24 h, 100 nL compound, profiling panel (AID 1168); details: JC-1 mitochondrial fluorescence, higher = more signal, called active from +8 up or from −8 down
[7] = JC-1 mitochondrial signal, unstimulated myeloma cells – cell-based, JC-1 fluorescence, RPMI8226, 24 h, 100 nL compound, profiling panel (AID 1169); details: JC-1 mitochondrial potential fluorescence, higher = more signal
[8] = JC-1 mitochondrial signal, unstimulated MM1S myeloma – cell-based, JC-1 fluorescence, 24 h, 100 nL compound, profiling panel (AID 1170); details: MM1S mitochondrial potential, higher = more signal
[9] = resazurin metabolic signal in A549 cells – cell-based, resazurin fluorescence, 24 h, PK04 Diversity Set, profiling panel (AID 1171); details: A549 viability, higher = more signal, called active from +8 up or from −8 down
[10] = resazurin metabolic signal in HepG2 cells – cell-based, resazurin fluorescence, 24 h, PK04 Diversity Set, profiling panel (AID 1172); details: HepG2 viability, higher = more signal
[11] = budding yeast growth changes without added modifier – OD600, strain BY4716, 24 h, basal condition, primary screen (AID 1173); details: S. cerevisiae BY4716 growth, OD600, 24 h; higher = more signal, called active from +8 up or from −8 down
[12] = viability profiling in MM1S myeloma cells – cell-based, resazurin fluorescence, basal, 24 h, PK04 Diversity Set, profiling panel (AID 1174); details: higher = more signal, called active from +8 up or from −8 down
[13] = target: Dihydroorotate dehydrogenase (quinone), mitochondrial (Plasmodium falciparum (isolate 3D7)) (UniProt Q08210); assay: inhibition of P. falciparum DHODH – biochemical, C-terminal His tag, absorbance 600 nm, primary screen (AID 1175); details: PfDHODH enzyme, DCIP absorbance 600 nm; higher = more signal, called active from +8 up or from −8 down;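 further: recombinant parasite enzyme with a five histidine tag at its C terminus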
Sequence of Dihydroorotate dehydrogenase (quinone), mitochondrial (Plasmodium falciparum (isolate 3D7)) (Q08210 whole entry, looked up): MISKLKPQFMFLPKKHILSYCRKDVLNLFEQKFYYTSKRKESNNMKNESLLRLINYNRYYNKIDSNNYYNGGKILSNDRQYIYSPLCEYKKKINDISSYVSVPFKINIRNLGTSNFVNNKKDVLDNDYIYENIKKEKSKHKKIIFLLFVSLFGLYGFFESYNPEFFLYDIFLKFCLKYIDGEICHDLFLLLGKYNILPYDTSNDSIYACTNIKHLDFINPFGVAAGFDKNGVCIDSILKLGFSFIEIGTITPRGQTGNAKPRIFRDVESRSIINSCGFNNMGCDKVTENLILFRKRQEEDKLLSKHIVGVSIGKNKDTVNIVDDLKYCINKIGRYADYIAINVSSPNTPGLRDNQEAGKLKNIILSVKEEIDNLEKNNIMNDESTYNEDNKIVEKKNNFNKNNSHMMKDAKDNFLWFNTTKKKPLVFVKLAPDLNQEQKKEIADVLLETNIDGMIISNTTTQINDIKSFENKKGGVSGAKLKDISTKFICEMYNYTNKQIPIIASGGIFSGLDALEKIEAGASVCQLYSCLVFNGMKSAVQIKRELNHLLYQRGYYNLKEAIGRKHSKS

[14] = growth modulation of vineyard yeast isolate – strain RM11-1a, OD600, basal, 24 h, primary screen (AID 1177);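 further: cultures grown under basal conditions with no added stressor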; details: S. cerevisiae RM11-1a growth, OD600, 24 h; higher = more signal, called active from +8 up or from −8 down
[15] = growth of efflux-deficient E. coli DRC39 – strain DRC39, OD650, 24 h, E. coli filamentation inducers, primary screen (AID 1178);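 further: growth measured as culture turbidity by optical density at 650 nm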; details: E. coli DRC39 acrAB, higher = more signal, called active from +8 up or from −8 down
[16] = growth of efflux-deficient E. coli DRC39 – strain DRC39, OD650, 48 h, E. coli filamentation inducers, primary screen (AID 1179);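 further: screen aims at cell division blockers that make cells filament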; details: E. coli DRC39 delta-acrAB growth, higher = more signal, called active from +8 up or from −8 down
[17] = viability profiling in RPMI8226 myeloma cells – cell-based, resazurin fluorescence, basal, 24 h, PK04 Diversity Set, profiling panel (AID 1180); details: higher = more signal;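 further: RPMI8826 multiple myeloma cell line at 5000 cells per well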
[18] = target: E3 ubiquitin-protein ligase XIAP (Homo sapiens) (UniProt P98170); assay: small molecules binding XIAP protein – biophysical, small-molecule microarray, fluorescence 635 nm, primary screen (AID 1181); details: higher = more signal;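 further: score merges 667 nm emission and signal to noise over triplicate slides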
Sequence of E3 ubiquitin-protein ligase XIAP (Homo sapiens) (P98170 whole entry, looked up, the tested form may be a part): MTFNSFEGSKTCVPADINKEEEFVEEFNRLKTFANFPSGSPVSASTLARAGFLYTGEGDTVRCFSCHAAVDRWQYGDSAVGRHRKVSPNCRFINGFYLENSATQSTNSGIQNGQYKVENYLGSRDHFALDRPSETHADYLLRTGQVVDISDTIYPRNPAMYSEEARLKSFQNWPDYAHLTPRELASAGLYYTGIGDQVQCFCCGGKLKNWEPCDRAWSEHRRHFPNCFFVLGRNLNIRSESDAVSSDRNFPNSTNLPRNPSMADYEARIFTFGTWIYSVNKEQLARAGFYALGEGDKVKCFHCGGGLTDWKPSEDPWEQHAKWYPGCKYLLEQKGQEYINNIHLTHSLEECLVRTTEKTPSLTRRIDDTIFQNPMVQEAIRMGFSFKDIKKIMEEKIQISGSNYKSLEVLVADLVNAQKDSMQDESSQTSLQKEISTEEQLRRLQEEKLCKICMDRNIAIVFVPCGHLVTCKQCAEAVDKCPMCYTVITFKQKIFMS

[19] = system: XIP peptide (Xip251-270) binding; assay: XIP fragment 251-270 binding compounds – biochemical, small-molecule microarray, fluorescence 635/667 nm, 0.1 µg/mL protein, primary screen (AID 1182); details: fluorescent protein binding, 635 nm, higher = more signal, called active from +8 up or from −8 down
[20] = system: XIP peptide (Xip251-270); assay: compounds binding XIP fragment 251-270 – biochemical, small-molecule microarray, fluorescence 635/667 nm, 0.5 µg/mL protein, primary screen (AID 1183); details: fluorescence 635 nm, higher = more signal

## COC(=O)C(CC#Cc1ccc2c(c1)[C@]1(C(=O)N2)[C@H](C(=O)O)[C@H]2C(=O)O[C@H](c3ccccc3)[C@H](c3ccccc3)N2[C@@H]1c1ccc(OCCO)cc1)C(=O)OC
[1]
  z-score: 0.313
[2]
  z-score: 1.27
[3]
  z-score: -2.5
[4]
  z-score: -3.54
[5]
  z-score: -0.532
[6]
  z-score: 0.587 (inactive)
[7]
  z-score: -0.746
[8]
  z-score: 0.171
[9]
  z-score: 0.7 (inactive)
[10]
  z-score: 0.821
[11]
  z-score: -0.842 (inactive)
[12]
  z-score: 1.22 (inactive)
[13]
  composite z-score: -15.4 (active)
[14]
  z-score: 0.338 (inactive)
[15]
  z-score: 1.6 (inactive)
[16]
  z-score: 1.72 (inactive)
[17]
  z-score: -2.37
[18]
  composite z-score: -0.207
[19]
  composite z-score: 1.68 (inactive)
[20]
  composite z-score: 0.836

## COc1ccc([Si](C)(C)[C@H]2[C@H](CC(=O)N3Cc4ccccc4C[C@H]3CO)O[C@@]3(C(=O)N(Cc4cccc(N5C(=O)COc6ccccc65)c4)c4ccccc43)[C@@H]2C)cc1
[1]
  z-score: 1.8
[2]
  z-score: -0.0432
[3]
  z-score: -0.227
[4]
  z-score: -1.19
[5]
  z-score: 2.09
[6]
  z-score: 0.335 (inactive)
[7]
  z-score: -1.15
[8]
  z-score: 0.424
[9]
  z-score: -0.987 (inactive)
[10]
  z-score: -0.593
[11]
  z-score: -0.855 (inactive)
[12]
  z-score: -1.11 (inactive)
[13]
  composite z-score: -0.0999 (inactive)
[14]
  z-score: 2.03 (inactive)
[15]
  z-score: 1.48 (inactive)
[16]
  z-score: -0.185 (inactive)
[17]
  z-score: -0.668
[18]
  composite z-score: -0.163
[19]
  composite z-score: 1.83 (inactive)
[20]
  composite z-score: 0.618

## CC(C)(C)OC(=O)CC[C@]1(C(=O)NCc2ccccc2)N=C(c2ccc(OCCCO)cc2)O[C@H]1c1ccccc1N=[N+]=[N-]
[1]
  z-score: 2.99
[2]
  z-score: -0.957
[3]
  z-score: -0.369
[4]
  z-score: -1.52
[5]
  z-score: 2.24
[6]
  z-score: 2.6 (inactive)
[7]
  z-score: -0.578
[8]
  z-score: -0.669
[9]
  z-score: -0.413 (inactive)
[10]
  z-score: 0.384
[11]
  z-score: 0 (inactive)
[12]
  z-score: -0.439 (inactive)
[13]
  composite z-score: 1.18 (inactive)
[14]
  z-score: 0.892 (inactive)
[15]
  z-score: 3.14 (inactive)
[16]
  z-score: 1.08 (inactive)
[17]
  z-score: -0.2
[18]
  composite z-score: -0.0095
[19]
  composite z-score: 0.735 (inactive)
[20]
  composite z-score: 0.725

## C=CCNC(=O)[C@@H]1[C@H]2C(=O)O[C@H](c3ccccc3)[C@H](c3ccccc3)N2[C@H](c2ccc(O)cc2)[C@@]12C(=O)N(C(=O)OCCOC)c1ccc(C#Cc3ccc(OC)cc3)cc12
[1]
  z-score: 1.24
[2]
  z-score: 0.216
[3]
  z-score: -1.58
[4]
  z-score: -2.52
[5]
  z-score: -0.914
[6]
  z-score: 3.45 (inactive)
[7]
  z-score: -0.351
[8]
  z-score: 0.0591
[9]
  z-score: 0.834 (inactive)
[10]
  z-score: -0.35
[11]
  z-score: -0.468 (inactive)
[12]
  z-score: 0.699 (inactive)
[13]
  composite z-score: 0.21 (inactive)
[14]
  z-score: 0.964 (inactive)
[15]
  z-score: 0.236 (inactive)
[16]
  z-score: 0.83 (inactive)
[17]
  z-score: 0.804
[18]
  composite z-score: 0.14
[19]
  composite z-score: 0.688 (inactive)
[20]
  composite z-score: 0.656
